Source: PubChem BioAssay (NCI)
About 83,000 compounds went through this panel and 20% of them were active in at least one assay; those are over-represented in the sample as a whole.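 Each cell line was grown in a 96-well plate and treated with one concentration of compound for 48 hours. Values below 10 were considered active.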 Activity calls are given as the source filed them.

Key:
Experiment in all cases: NCI-60 one-dose screen, 48 h (100 = growth as untreated, 0 = no growth, -100 = all killed)
Details in all cases: 10 µM unless noted
NCI-H23 lung = system: NCI-H23 lung
NCI-H226 lung = system: NCI-H226 lung
HOP-62 NSCLC = system: HOP-62 NSCLC
NCI-H460 lung = system: NCI-H460 lung
HOP-92 NSCLC = system: HOP-92 NSCLC
NCI-H522 lung = system: NCI-H522 lung
A549/ATCC NSCLC = system: A549/ATCC NSCLC
786-0 renal = system: 786-0 renal
COLO 205 colon = system: COLO 205 colon
DU-145 prostate = system: DU-145 prostate
K-562 leukemia = system: K-562 leukemia
MALME-3M melanoma = system: MALME-3M melanoma
MDA-MB-231 breast = system: MDA-MB-231 breast
RXF 393 renal = system: RXF 393 renal
SF-268 CNS = system: SF-268 CNS
SF-539 CNS = system: SF-539 CNS
UACC-257 melanoma = system: UACC-257 melanoma
M14 melanoma = system: M14 melanoma
SF-295 CNS = system: SF-295 CNS

Measured: growth

Cc1ccc(-c2ccc(Nc3ccccc3)nn2)cc1S(N)(=O)=O
inactive: NCI-H23 lung 96.2% | NCI-H226 lung 99.2% | HOP-62 NSCLC 107% | NCI-H460 lung 82.9% | HOP-92 NSCLC 98.9% | NCI-H522 lung 96.1% | A549/ATCC NSCLC 79.4% | 786-0 renal 103% | COLO 205 colon 96% | DU-145 prostate 85.2% | K-562 leukemia 21.3% | MALME-3M melanoma 73.5% | MDA-MB-231 breast 89.2% | RXF 393 renal 91.8% | SF-268 CNS 97.4% | SF-539 CNS 82.3% | UACC-257 melanoma 96.4% | M14 melanoma 83.2%

Cc1ccc(-c2nc3ccc(Cl)cc3c(=O)n2N2C(=O)CSC2c2ccccc2Cl)cc1 (configuration not stated)
inactive: NCI-H23 lung 91.1% | NCI-H226 lung 86.6% | NCI-H460 lung 48.5% | NCI-H522 lung 76.9% | A549/ATCC NSCLC 13.2% | 786-0 renal 70% | COLO 205 colon 66.6% | DU-145 prostate 73.1% | K-562 leukemia 93.4% | MALME-3M melanoma 65.8% | MDA-MB-231 breast 59.9% | RXF 393 renal 98.5% | SF-268 CNS 60.4% | SF-539 CNS 78.8% | M14 melanoma 71.4%
active: HOP-62 NSCLC 2.48% | HOP-92 NSCLC -4.8%

Fc1ccc(Nc2nc(Nc3ccc(-c4nc5ccccc5[nH]4)cc3)nc(N3CCCC3)n2)cc1
active: K-562 leukemia -38.8% | M14 melanoma -58.3%
inactive: NCI-H23 lung 75.1% | NCI-H226 lung 79.9% | HOP-62 NSCLC 78.6% | NCI-H460 lung 70.4% | HOP-92 NSCLC 64.4% | NCI-H522 lung 78.8% | A549/ATCC NSCLC 61.2% | 786-0 renal 85.2% | COLO 205 colon 86% | DU-145 prostate 93.3% | MALME-3M melanoma 85.7% | MDA-MB-231 breast 61.6% | RXF 393 renal 77.8% | SF-268 CNS 91.2% | SF-295 CNS 90.9% | SF-539 CNS 81.6%

Nc1c(C(=O)Nc2cccc(Cl)c2)sc2ncc(Cl)cc12
inactive: NCI-H23 lung 87% | NCI-H226 lung 75.7% | HOP-62 NSCLC 73% | NCI-H460 lung 13.8% | HOP-92 NSCLC 91.9% | NCI-H522 lung 97.4% | A549/ATCC NSCLC 43.4% | 786-0 renal 85.4% | COLO 205 colon 79.6% | DU-145 prostate 56.7% | K-562 leukemia 80.6% | MALME-3M melanoma 69.8% | MDA-MB-231 breast 83.7% | RXF 393 renal 83.5% | SF-268 CNS 63.5% | SF-539 CNS 60.8% | UACC-257 melanoma 100% | M14 melanoma 88.2%

Oc1ccc(CCC2CCCC(CCc3ccc(OCCF)cc3)N2)cc1 (configuration not stated)
inactive: NCI-H23 lung 87.3% | NCI-H226 lung 99.3% | HOP-62 NSCLC 95.6% | HOP-92 NSCLC 75.3% | NCI-H522 lung 95.3% | A549/ATCC NSCLC 91% | 786-0 renal 95.9% | COLO 205 colon 97.2% | DU-145 prostate 109% | K-562 leukemia 66% | MALME-3M melanoma 117% | MDA-MB-231 breast 88.9% | RXF 393 renal 84.7% | SF-268 CNS 99.1% | SF-295 CNS 96.4% | SF-539 CNS 104%

CC[C@]12C=CCN3CC[C@@]4(c5cc([C@H]6CCC(=O)N6)c(OC)cc5N(C)[C@H]4[C@@](O)(C(=O)OC)[C@@H]1OC(C)=O)[C@@H]32
inactive: NCI-H23 lung 100% [2.5 µM] | NCI-H226 lung 92.7% [2.5 µM] | HOP-62 NSCLC 98.1% [2.5 µM] | NCI-H460 lung 107% [2.5 µM] | HOP-92 NSCLC 98.5% [2.5 µM] | NCI-H522 lung 93% [2.5 µM] | A549/ATCC NSCLC 100% [2.5 µM] | 786-0 renal 104% [2.5 µM] | COLO 205 colon 108% [2.5 µM] | DU-145 prostate 119% [2.5 µM] | K-562 leukemia 105% [2.5 µM] | MALME-3M melanoma 97.5% [2.5 µM] | MDA-MB-231 breast 98.7% [2.5 µM] | RXF 393 renal 113% [2.5 µM] | SF-268 CNS 116% [2.5 µM] | SF-295 CNS 100% [2.5 µM] | SF-539 CNS 92.4% [2.5 µM] | M14 melanoma 95.5% [2.5 µM]

Cn1cc(-c2csc(-c3cn(CCN)c4ccc(Br)cc34)n2)c2cccnc21
active: COLO 205 colon -5.13%
inactive: NCI-H23 lung 78.4% | NCI-H226 lung 85.1% | HOP-62 NSCLC 67.2% | NCI-H460 lung 16.4% | HOP-92 NSCLC 45.9% | NCI-H522 lung 90.6% | A549/ATCC NSCLC 37.5% | 786-0 renal 73.1% | DU-145 prostate 58.5% | K-562 leukemia 18.1% | MALME-3M melanoma 97.5% | MDA-MB-231 breast 62.4% | RXF 393 renal 75.6% | SF-268 CNS 78.4% | SF-295 CNS 100% | SF-539 CNS 82.5% | UACC-257 melanoma 92.8% | M14 melanoma 86.1%

NCCn1cc(-c2nc(-c3c[nH]c4ncccc34)cs2)c2ccccc21
inactive: NCI-H23 lung 83% | NCI-H226 lung 70.6% | HOP-62 NSCLC 75.4% | HOP-92 NSCLC 54.3% | NCI-H522 lung 90.4% | A549/ATCC NSCLC 76.8% | 786-0 renal 89.8% | COLO 205 colon 96.7% | DU-145 prostate 99.5% | K-562 leukemia 82.9% | MALME-3M melanoma 73.8% | MDA-MB-231 breast 66.2% | RXF 393 renal 84.9% | SF-268 CNS 84.7% | SF-295 CNS 105% | SF-539 CNS 90.2% | UACC-257 melanoma 92.8% | M14 melanoma 96.9%

CC(CNc1nc(Nc2ccc(Cl)c(Cl)c2)nc(C(Cl)(Cl)Cl)n1)N(C)C (configuration not stated)
inactive: NCI-H23 lung 14.2% | NCI-H226 lung 40.8% | MALME-3M melanoma 15.6% | SF-268 CNS 11.5% | SF-539 CNS 16.3%
active: HOP-62 NSCLC -68.4% | NCI-H460 lung -63% | HOP-92 NSCLC -17.7% | NCI-H522 lung -86.8% | A549/ATCC NSCLC 4.96% | 786-0 renal -77.3% | COLO 205 colon -77.7% | DU-145 prostate 5.37% | K-562 leukemia -54% | MDA-MB-231 breast -62.6% | RXF 393 renal -24.3% | UACC-257 melanoma -8.37% | M14 melanoma -60.6%

CC1(C)c2ccccc2C(=O)C1(Br)Cc1ccccc1 (configuration not stated)
inactive: NCI-H23 lung 74.1% | NCI-H226 lung 94.1% | HOP-62 NSCLC 95% | HOP-92 NSCLC 83% | NCI-H522 lung 83.1% | A549/ATCC NSCLC 94.6% | 786-0 renal 81.7% | COLO 205 colon 97.9% | DU-145 prostate 92.5% | K-562 leukemia 42.7% | MALME-3M melanoma 121% | MDA-MB-231 breast 105% | RXF 393 renal 83.5% | SF-268 CNS 89.6% | SF-295 CNS 85.7% | SF-539 CNS 89.9% | UACC-257 melanoma 99.4% | M14 melanoma 89.1%

Cc1cccc(C)c1NCc1nc(-c2ccccc2)n[nH]1
inactive: NCI-H23 lung 97.9% | NCI-H226 lung 112% | HOP-62 NSCLC 100% | NCI-H460 lung 107% | HOP-92 NSCLC 101% | NCI-H522 lung 94.5% | A549/ATCC NSCLC 101% | 786-0 renal 95.6% | COLO 205 colon 106% | DU-145 prostate 106% | K-562 leukemia 100% | MALME-3M melanoma 98.6% | MDA-MB-231 breast 103% | RXF 393 renal 121% | SF-268 CNS 101% | SF-295 CNS 98.1% | SF-539 CNS 93.2% | UACC-257 melanoma 100% | M14 melanoma 97.9%
